Source: PubChem BioAssay
POLK inh = DNA polymerase kappa (human) inhibition | AID 588579 | purified Pol kappa, fluorescent DNA synthesis assay, 10 min | Q9UBT6 | Potency, µM (doses to about 107 µM), for inactives: top-dose activity, negative = inhibition, actives largely listed as inhibitors | 0.53% of 400,000 active; further: on the % scale 0 is the no-effect control and ±100 the full control effect
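Kinetic fluorescence screen: compound preincubated 15 min RT with 10 nM enzyme; 50 nM substrate (final) initiates; reads at 0/10 min.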
FEN1 inh = blocks human flap endonuclease 1; P39748; Recombinant FEN1 flap cleavage, fluorescence, 15 min; Potency, µM (top dose mostly 114 µM), inactives show at the top dose activity change, negative = inhibition, actives largely listed as inhibitors; 0.35% of 390,000 active; further: on the % scale 0 is the no-effect control and ±100 the full control effect; nearly all actives have a fitted effect of over 65% in size
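Concentration–response screening of FEN1 (10 nM): 15 min compound preincubation at room temperature, reaction started with 50 nM substrate and read at 0 and 15 min. Corrected, normalized data were fitted by a four-parameter Hill equation.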
WRN inhibitor = WRN helicase (human) inhibition; Q14191; WRN helicase unwinding, fluorescent forked duplex, kinetic; Potency, µM (series often up to 114 µM), for the others: top-dose activity change, negative = inhibition, hits mostly inhibitors; 0.46% of 360,000 active; AID 651768; further: on the % scale 0 is the no-effect control and ±100 the full control effect; nearly all actives have a fitted effect of over 55% in size
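WRN at 20 nM final preincubated with compound 15 min at room temperature; reaction started with 100 nM fluorophore/quencher forked duplex oligonucleotide and 2 mM ATP final. Unwinding followed kinetically by red fluorescence (ex 525, em 598 nm).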
Pol iota inh = inhibitors of human DNA polymerase iota. Potency, µM (top dose mostly 115 µM), inactives show at the highest dose activity, negative = inhibition, actives largely listed as inhibitors. Q9UNA4. 1% of 390,000 active. AID 588590. Pol iota fluorescent replication assay, 10 min
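Fluorescent replication assay read twice, at 0 min and 10 min after adding 50 nM (final) substrate. Enzyme (10 nM) and compounds were first incubated 15 min at room temperature; enzyme-free buffer wells were negative controls.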
Pol eta inh = DNA polymerase eta (human) inhibition; Q9Y253; recombinant Pol eta, fluorescent DNA replication assay; Potency, µM (top dose mostly 114 µM), for inactives: at the top dose activity change, negative = inhibition, most hits filed as inhibitors; 1.2% of 390,000 active; AID 588591; further: on the % scale 0 is the no-effect control and ±100 the full control effect
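Pol eta (10 nM) was preincubated with compounds for 15 min at room temperature, after which fluorescent replication substrate (50 nM final) was added to start the reaction. Fluorescence was read kinetically at 0 and 10 min.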
POLB inh = inhibitors of human DNA polymerase beta. P06746. Pol beta primer extension/strand displacement, fluorescence kinetic. Potency, µM (top dose mostly 114 µM), for the others: at the highest dose activity change, negative = inhibition, usual class: inhibitors. 1.3% of 340,000 active. AID 485314; further: on the % scale 0 is the no-effect control and ±100 the full control effect
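Values derive from four-parameter Hill fits of normalized kinetic data: reads at 0 and 10 min following addition of 50 nM substrate to 10 nM Pol beta preincubated 15 min with compound.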
* marks the source's active call; other numbers are inactive results; ? = inconclusive; nt = no result shown; [ ] = dose if it differs, or a comment. A selection: hits, their analogues and other compounds. The true share with any hit is near 2.4%. The call rests on the fitted dose curve; in most records, active means well fitted curve in the direction sought with a large enough effect; inconclusive means small, poorly fitted or top-dose-only effect, or another doubt; inactive means no such curve, though single readings can be large; an effect the other way counts as inactive or inconclusive. Potency means the concentration at half of the fitted maximal effect.

SMILES	POLK inh	FEN1 inh	WRN inhibitor	Pol iota inh	Pol eta inh	POLB inh
Nc1ccc2ccccc2c1	-5%	13%	3%	-13%	-8%	nt
CNC(C)[C@@H](O)c1ccc(O)cc1 (some centres undefined)	7%[19.4 µM]	nt	nt	nt	nt	nt
CC1COC2=C1C(=O)C(=O)c1c2ccc2c1CCCC2(C)C (centres undefined)	28µM*	nt	nt	nt	nt	nt
CCCCN1C(=O)/C(=C/c2ccc(N3CCCCCC3)cc2)C(=O)NC1=S	nt	nt	nt	nt	nt	-16%
C=CCN1C(=O)/C(=C\c2ccc(N3CCOCC3)o2)C(=O)NC1=S	-11%	12%	-25%	?	28µM*	-2%
C=CCN1CCc2cccc3c2C1Cc1ccc(O)c(O)c1-3 (centres undefined)	4%[19.4 µM]	nt	nt	-12%[58.9 µM]	-5%[57.1 µM]	8%[57.1 µM]
O=c1[nH]c(=O)n(Cc2ccccc2Cl)c(O)c1/C=C1/C=CC=N1	?	-17%	-18%	45µM*	?	?
CN1CCC(N(C)c2ncnc3ccc(Br)cc23)CC1	-5%	-7%	6%	27%	-4%	?
O=C1NC(=O)N(CCc2ccc(F)cc2)C(=O)/C1=C/c1cccs1	-19%	-19%	32µM*	22µM*	-19%	?
COc1ccc(CN2C(=O)NC(=O)/C(=C/c3ccc([N+](=O)[O-])o3)C2=O)cc1	nt	nt	nt	nt	nt	6.3µM*
COc1ccc(CN2C(=O)NC(=O)/C(=C\c3cc(OC)c(OC)c(OC)c3)C2=O)cc1	-2%	-1%	50µM*	?	-10%	-12%
NC(=O)[C@H](Cc1ccccc1)NC(=O)[C@H](Cc1c[nH]c2ccccc12)NC(=O)[C@@H]1CCCN1C(=O)[C@@H](N)Cc1ccc(O)cc1	16%[60.1 µM]	nt	nt	nt	nt	nt
CCOC(=O)c1c(NS(=O)(=O)c2ccccc2)n(CCCOC)c2nc3ccccc3nc12	-22%	-6%	-30%	1.1µM*	?	1%
C=CCN1C(=O)NC(=O)/C(=C/c2cc3c4c(c2)CCCN4CCC3)C1=O	?	-9%	-29%	20µM*	45µM*	?
CCN(CC)c1ccc(CC2C(=O)N(C)C(=O)N(C)C2=O)cc1	-6%	-28%	20µM*	?	-22%	13%
CN1CCc2cc(O)cc3c2C1Cc1ccc(O)c(O)c1-3 (centres undefined)	4%[19.4 µM]	nt	nt	16µM*	-13%[57.1 µM]	-2%[57.1 µM]
O=C(CN1CCOCC1)Nc1ccc(Br)cc1C(=O)c1ccccc1	-15%	-9%	-8%[57.1 µM]	4%	1%	1%
O=[As]O[As]=O (centres undefined)	4%[60.1 µM]	nt	nt	nt	nt	nt
COc1cc(N2CCOCC2)ccc1/C=C1\C(=O)NC(=O)N(Cc2cccs2)C1=O	-6%	-13%	50µM*	?	-16%	16%
CC[C@@]1(O)C(=O)OCc2c1cc1n(c2=O)Cc2cc3ccccc3nc2-1	8%[60.1 µM]	-1%	nt	35%	1%[57.1 µM]	-8%[57.1 µM]
Cc1cc(C)cc(N2C(=O)/C(=C\c3ccc(N4CCN(C)CC4)o3)C(=O)NC2=S)c1	-9%	?	-19%	32µM*	-24%	-20%
Oc1c(Br)cc(Br)cc1Br	-7%	-5%	-8%	1%	-9%	nt
Cc1ccc(/C=C2\C(=O)NC(=S)N(c3ccccc3F)C2=O)s1	?	?	50µM*	?	?	?
CCN(CC)c1ccc(N=Cc2c(O)n(Cc3ccco3)c(=O)[nH]c2=O)cc1	-10%	3%	0%	52%	-18%	29%
Cc1cc(/C=C2/C(=O)NC(=O)N(c3ccccc3)C2=O)c(C)n1-c1ccc(F)cc1	-18%	1%	-15%	?	?	nt
